Data as given in PubChem BioAssay AID1645855 (Buhrlage Lab, Dana-Farber Cancer Institute and Novartis …, 2021).
The whole screen tested about 47,000 compounds, of which about 3,100 (6.6%) were called active. No stated cut-off is given here; in the data, active means inhibition above about 30%; inactive means the rest. The list comes from a sample in which actives are over-represented; it also holds similar structures and randomly drawn compounds.

What follows are molecules tested against Ubiquitin carboxyl-terminal hydrolase 17-like protein 5 (Homo sapiens) (UniProt A8MUK1) (assay: blocks human USP17 ubiquitin-rhodamine cleavage (AID 1645855)). Conditions: purified USP17, Ub-rhodamine cleavage fluorescence, 3 h; at 50 µM; hits give high values.
Sequence of Ubiquitin carboxyl-terminal hydrolase 17-like protein 5 (Homo sapiens) (A8MUK1 whole entry, looked up): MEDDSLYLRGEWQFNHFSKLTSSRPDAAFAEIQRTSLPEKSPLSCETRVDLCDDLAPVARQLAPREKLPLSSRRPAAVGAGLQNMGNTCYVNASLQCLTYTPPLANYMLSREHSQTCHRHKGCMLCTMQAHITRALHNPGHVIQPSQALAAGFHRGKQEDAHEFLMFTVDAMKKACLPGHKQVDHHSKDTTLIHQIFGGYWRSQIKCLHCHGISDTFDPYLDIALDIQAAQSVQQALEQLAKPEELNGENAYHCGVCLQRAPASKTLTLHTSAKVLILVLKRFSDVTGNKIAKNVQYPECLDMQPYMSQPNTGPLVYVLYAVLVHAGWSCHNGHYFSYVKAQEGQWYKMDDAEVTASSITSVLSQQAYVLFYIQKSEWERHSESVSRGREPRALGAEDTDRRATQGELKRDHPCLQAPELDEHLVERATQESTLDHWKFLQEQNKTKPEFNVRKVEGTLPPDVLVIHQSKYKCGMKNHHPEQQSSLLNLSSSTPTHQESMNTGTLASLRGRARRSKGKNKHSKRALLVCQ

SMILES | inhibition
CC(C)Cc1nc2sc3c(NCc4ccco4)ncnc3c2c2c1CCC2 | 43.3% (active)
CCN(CC)c1ccc2ccc(C(=O)NCCc3ccccn3)cn12 | -61.8% (inactive)
COc1ccc(C(=O)N2CC(=O)N(Cc3ccccc3)CC(O)C2)cc1 (stereo unspecified) | -3.64% (inactive)
O=C(CSc1nccn1C1CCCCC1)Nc1ccccc1F | 20.2% (inactive)
O=C(Nc1ccc(-c2nc3cnccc3o2)c(O)c1)c1ccc(-c2ccccc2)cc1 | 2.32% (inactive)
COc1cccc(CC2(NC(=O)c3ccccc3)N=C3C=CC=CN3C2=O)c1OC (stereo unspecified) | 16.5% (inactive)
O=C(NCCc1ccccc1)c1ccc2c(=O)n(Cc3ccco3)c(=O)n(Cc3cccc([N+](=O)[O-])c3)c2c1 | 53.8% (active)
CC(=O)Nc1ccc(S(=O)(=O)NCCSc2ccc(C)cc2)cc1 | -12.3% (inactive)
COC(=O)c1ccc(CN2CCN(c3cnn4cnnc4c3)CC2)cc1 | 0.152% (inactive)
O=C(O)c1cc(S(=O)(=O)NC2CCCc3ccccc32)ccc1O (stereo unspecified) | -9.75% (inactive)
N#Cc1ccc(OCC(=O)Nc2ccccc2N2CCCCC2)cc1 | 8.45% (inactive)
COc1cc(OC)cc(C(=O)Nc2cccc(CCc3nc4ccc(C)cc4[nH]3)c2)c1 | 30.4% (active)
Cc1noc(C)c1COc1cccc(C(=O)NC(C)c2cc3ccccc3o2)c1 (stereo unspecified) | 1.56% (inactive)
CSc1cccc(NC(=O)CC(=O)Nc2ccc3nc4n(c(=O)c3c2)CCCCC4)c1 | 34.4% (active)
Clc1ccc2ncnc(NC3CCCCC3)c2c1 | 39.8% (active)
Cc1nnc(N2CCN(C(c3ccccc3)c3ccccc3)CC2)[nH]c1=O | -0.696% (inactive)
CC1CCN(S(=O)(=O)c2cccn(CC(=O)Nc3ccc(F)cc3)c2=O)CC1 | -5.61% (inactive)
CCCCn1c(=O)[nH]c2cc(-c3nc(-c4ccccn4)no3)ccc2c1=O | -20.4% (inactive)
O=C1NC(c2ccccc2)=N/C1=C/c1ccc(F)cc1 | 39.9% (active)
CC(C)(C)C(=O)OCc1noc(-c2ccccc2)n1 | 16.8% (inactive)
O=C(c1noc2c1CCCC2)N1CCCC(c2ccn[nH]2)C1 (stereo unspecified) | 0.07% (inactive)
CC1=NS(=O)(=O)N(Cc2ccccc2)C=C1C(=O)Nc1cc(F)ccc1F | -4.7% (inactive)

SMILES | inhibition
COc1ccc2nc3c(cc2c1)CN(Cc1ccccc1)C(=O)O3 | 18.5% (inactive)
CN1CCn2c(-c3cccnc3)cnc2C12CCN(Cc1cccnc1)CC2 | -23.9% (inactive)
Cc1ccc(-c2n[nH]c3c2CN(S(=O)(=O)C2CC2)CC3)cc1 | -2.42% (inactive)
COc1ccc(CNC(=O)c2ccccc2N2C(=O)N3CCc4c([nH]c5ccccc45)[C@@]3(C)C2=O)cc1 | 56.3% (active)
Cc1cc(F)ccc1NC(=O)Cc1n[nH]c(Cc2ccccc2)n1 | -9.74% (inactive)
COc1ccc(CNC(=O)c2[nH]nc3c2CCc2ccccc2-3)cc1 | 67.3% (active)
O=C(c1cccnc1)N1CCC(c2cccc(Cc3ccccc3Cl)n2)CC1 | -11.1% (inactive)
O=c1oc2cccnc2n1Cc1ccccc1F | 13% (inactive)
Cc1nc(SCc2ccc([N+](=O)[O-])cc2)c2oc3ccccc3c2n1 | 12.4% (inactive)
COc1ccc(C(=O)O)cc1S(=O)(=O)Nc1ccc(-c2ccccc2)cc1 | -9.74% (inactive)
CCc1cc(C2CCCN2S(=O)(=O)c2ccc(C(C)C)cc2)on1 (stereo unspecified) | 9.48% (inactive)
CCOc1nc2cccnc2n(CC(=O)Nc2ccc(F)cc2F)c1=O | -5.53% (inactive)
Cc1ccc(S(=O)(=O)NC2=NC(c3ccccc3)c3cc(Cl)ccc3N2)cc1 (stereo unspecified) | 10.4% (inactive)
Cc1cc(O)c(=O)cc2c1C[C@H]1CC(C)(C)/C=C/C[C@@]3(C)Oc4cc(=O)c(O)cc(C)c4C[C@@H]3C[C@H](O)[C@]1(C)O2 | 40.2% (active)
CC(=O)Nc1cccnc1-c1ccc(C(=O)Nc2ccc(C)c(C)c2)cc1 | 6.52% (inactive)
CNc1cnc(CC2CCCN(C(=O)c3scnc3C)CC2)cn1 (stereo unspecified) | -9.92% (inactive)
COc1ccccc1NC(=O)C1=C(C)Nc2ncnn2C1c1ccc(C)o1 (stereo unspecified) | 0.179% (inactive)
COc1ccc(CC(=O)Nc2ccc3c(c2)CCC3)cc1S(=O)(=O)N1CCOCC1 | -13.3% (inactive)
O=C(NCC1CC1)[C@H]1C[C@@H]2CN(S(=O)(=O)c3ccccc3)C[C@H]1O2 | -13.7% (inactive)
Cn1cc(CCNC(=O)c2cc3ccccc3[nH]2)c2cccnc21 | -17.1% (inactive)
Cc1ccc(N(C)C(=O)CCn2cnc3ccccc3c2=O)cc1 | -3.3% (inactive)
O=C(Cc1ccc(Cl)cc1)N1CCC2(CN(Cc3ccc(O)cc3)C2)C1 | -0.288% (inactive)

SMILES | inhibition
Cc1ccc(Nc2nc(O)c(CC(=O)Nc3ccc(C(C)C)cc3)s2)cc1C | 6.68% (inactive)
Cc1nc(-c2cccc(NC(=O)C3CCN(c4ccccc4)C3=O)c2)no1 (stereo unspecified) | 52.3% (active)
CCN(CC)S(=O)(=O)c1cc(C(=O)Nc2ccc(-c3cn4ccsc4n3)cc2)ccc1Cl | 16.3% (inactive)
CC(=O)N1CC(C)Oc2cc(S(=O)(=O)Nc3ccc(C)cc3C)ccc21 (stereo unspecified) | 6.48% (inactive)
CSc1cccc(NC(=O)CCc2ccc3nc[nH]c3c2)c1 | -17.1% (inactive)
O=C1CN(C(=O)c2cccc3ccccc23)C(c2ccc(F)cc2)c2cc(Br)ccc2N1 (stereo unspecified) | 2.94% (inactive)
Cn1ccnc1CN1C(=O)CO[C@H]2CN(Cc3ccc4c(c3)OCO4)C[C@H]21 | 4.69% (inactive)
CC(C(=O)NCCCN1CCOCC1)C1CCN(C(=O)c2cc3ccccc3[nH]2)CC1 (stereo unspecified) | -0.784% (inactive)
CC1=C(c2ccc(Cl)cc2)S(=O)(=O)NC1=NCC(=O)NC1CCCC1 | 20.9% (inactive)
COc1cc(C)c(CN2CCc3c(nc4cc(-c5cc(C)on5)[nH]n4c3=O)C2)cc1OC | 4.84% (inactive)
Cc1nn(-c2ccccc2)c(C)c1S(=O)(=O)Nc1ccccc1C(N)=O | 7.84% (inactive)
O=C(Cn1c(=O)n(Cc2ccc3c(c2)OCO3)c(=O)c2ccccc21)NCc1ccco1 | 23% (inactive)
COc1ccc(-c2cc(C(F)F)n3ncc(C(=O)N(C)Cc4c(C)nn(C)c4C)c3n2)cc1 | -8.87% (inactive)
Cc1ccc(N2CC(c3nnc(NC(=O)CCCc4ccccc4)s3)CC2=O)cc1 (stereo unspecified) | -6.98% (inactive)
O=C(Nc1c(C(=O)N2CCOCC2)oc2ccccc12)c1ccccc1F | -1.41% (inactive)
Nc1nc(COC(=O)c2ccoc2)nc(Nc2ccccc2)n1 | -3.92% (inactive)
O=C(CN(C(=O)c1ccccc1)C1CCCCC1)Nc1nc(-c2ccccc2)cs1 | 11.1% (inactive)
O=C(Cc1ccccc1)Nc1ccc(-c2nc3cnccc3o2)c(O)c1 | 63.3% (active)
COc1ccc(-c2nc(-c3cccs3)no2)cc1OC | -2.65% (inactive)
O=C(CCc1nnc2ccc(N3CCCCC3)nn12)Nc1ccc(S(=O)(=O)N2CCCCCC2)cc1 | 16.3% (inactive)
Cc1cccc(CNC(=O)C2CCCN(S(=O)(=O)Cc3ccc(F)cc3)C2)c1 (stereo unspecified) | 56.7% (active)
COc1ccc(S(=O)(=O)Nc2ccc(-c3ccc(OC)nn3)cc2)cc1 | 14.6% (inactive)

SMILES | inhibition
COc1ccc(NC(=O)C2=C(C)Nc3ncnn3C2c2cccc(OCc3ccc(F)cc3)c2)c(OC)c1 (stereo unspecified) | 51.9% (active)
CC(NC(=O)c1csc(C(=O)NC2CC2)n1)c1ccc(F)cc1 (stereo unspecified) | 7.32% (inactive)
CCOc1ccc2[nH]c3c(=O)n(Cc4cccnc4)cnc3c2c1 | 25.4% (inactive)
Cc1ccc(Cn2cc(-c3noc(-c4ccc[nH]4)n3)nn2)cc1 | 0.022% (inactive)
CN(CCc1ccccn1)C(=O)c1cc2c(=O)oc3ccccc3c2s1 | 14.5% (inactive)
C=C(NC(=O)/C(C)=C/C=C\CCCCCC(C)C)C(=O)N/C(=C/OC)C(=O)OC | -61.8% (inactive)
Cc1nc(C2CCN(S(C)(=O)=O)CC2)nc2c1CCC(=O)N2CC(C)C | -7.01% (inactive)
Cc1cc(C)nc(N(C(=O)C2CC2)c2ccc(OC(F)(F)F)cc2)n1 | 1.83% (inactive)
CN(C)C(CNC(=O)c1ccccc1Br)Cc1ccccc1 (stereo unspecified) | 14.4% (inactive)
O=C(NC1CC1)c1cccc(OCC2CCCN(C(=O)c3cc(F)ccc3F)C2)c1 (stereo unspecified) | -3.72% (inactive)
CC(C)n1ncc2[nH]c(C3CCCN(C(=O)Nc4ccc(F)cc4)C3)nc21 (stereo unspecified) | -4.82% (inactive)
COc1ccc(CNC(=O)c2cccc3cccnc23)cc1 | 40.3% (active)
CC(=O)Nc1ccc(-n2cnc(C(=O)N3CCN(c4cccc(C)c4)CC3)c2)nc1 | -7.95% (inactive)
CC(C)(C)c1nn(-c2ccccc2)c2[nH]c(=O)c(CNCCc3ccccc3)cc12 | 31.9% (active)
CC(=O)N1CCc2cc(C(O)CN3CCN(c4ccccc4)CC3)ccc21 (stereo unspecified) | 47.6% (active)
O=C(CN1CC(=O)c2ccccc2S1(=O)=O)Nc1ccccc1 | -5.61% (inactive)
CCN1CCN(C2=Nc3c(Cl)cc(Cl)c4cccc2c34)CC1 | -158% (inactive)
COc1ccccc1CC(=O)N1C[C@@H]2C[C@H]1C[C@@H]2NC(=O)c1ccccc1 | 15.2% (inactive)
Cc1oc(C2CCC2)nc1C(=O)NCCc1c[nH]c2ccccc12 | 7.03% (inactive)
COc1ccccc1NC(=O)N1CCN(Cc2nc3ccccc3o2)CC1 | -4.24% (inactive)
